Measured values reported in PubChem BioAssay (EPA / NIEHS).
“And” between values parts separate entries of the source, which are not always exact repeats. Equal values may be shown once. Inconclusive results are not listed. The source holds several records for some structures; these can differ, active in one and inactive in another. The source made the active and inactive calls. The calls were made as follows, unless noted: active = hit-call score of the fitted dose curve at least 0.9, where 1 is the maximum; inactive = score below 0.9.

Columns and labels:
[1] = biological target: Bile acid receptor (Homo sapiens) (UniProt Q96RI1); experiment: ATG_FXR_TRANS: Attagene TRANS-FACTORIAL HepG2 Assay for Farnesoid X Receptor (FXR) (AID 2282979; active = hit-call score of the fitted dose curve at least 0.9, where 1 is the maximum;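 also: hits raise reporter mRNA above DMSO so AC50 marks FXR activation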); settings: HepG2 Attagene TRANS FXR-GAL4 reporter transcription
Method in brief: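 After 24 h chemical treatment of transfected HepG2 cells, GAL4-UAS reporter transcripts driven by an exogenous FXR-GAL4 fusion were measured by RT-PCR and capillary electrophoresis. Increases over DMSO were fitted.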

[2] = BSK_3C_Proliferation: Cell Proliferation Assessment in the BioMAP Diversity Plus: 3C Assay (AID 2283006); settings: primary human endothelial cells (HUVEC);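 as to AC50: potency may reflect either rise or fall in cell number versus DMSO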
Method in brief: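 Proliferation as total protein: sulforhodamine B (0.1%) stain of TCA-fixed subconfluent human umbilical vein endothelial cells, absorbance 560 nm, 48 h after dosing. Activity fitted in both directions against DMSO baseline.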

[3] = read-out: E-selectin (Homo sapiens) (UniProt P16581); experiment: BSK_3C_Eselectin: BioMAP Diversity Plus: 3C Assay for Eselectin Biomarker Activity (AID 2283015); settings: primary human endothelial cells (HUVEC); actives raise or lower the signal
Method in brief: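 Endpoint derived by bidirectional fitting against DMSO vehicle; signal is ELISA-detected E-selectin from primary HUVEC at 24 h post-dosing, with parallel SRB staining (0.1% SRB, 560 nm) flagging cytotoxicity.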

[4] = read-out: Human Leukocyte Antigen - DR isotype (HLADR), HLA-DRA (gene 3122); experiment: BSK_3C_HLADR: BioMAP Diversity Plus: 3C Assay for Human Leukocyte Antigen - DR isotype (HLADR) Biomarker Activity (AID 2283019); settings: primary human endothelial cells (HUVEC); actives raise or lower the signal
Method in brief: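 Compound added to primary HUVEC cultures, 24 h incubation, then HLA-DR determined by ELISA; endpoint derived by bidirectional fitting relative to DMSO negative control.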

[5] = read-out: Matrix Metallopeptidase 1 (MMP1), MMP1 (gene 4312); experiment: BSK_BE3C_MMP1: BioMAP Diversity Plus: BE3C Assay for Matrix Metallopeptidase 1 (MMP1) Biomarker Activity (AID 2283024); settings: primary human bronchial epithelial cells; actives raise or lower the signal
Method in brief: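 ELISA measurement of MMP-1 after 24 h compound exposure of primary human bronchial epithelial cells. Changes in either direction fitted relative to DMSO; parallel SRB staining checked overt cytotoxicity.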

[6] = BSK_BE3C_SRB: Viability Assessment in the BioMAP Diversity Plus: BE3C Assay (AID 2283028); settings: primary human bronchial epithelial cells;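 as to AC50: fitted both ways so AC50 may mark signal gain or loss versus DMSO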
Method in brief: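 SRB total-protein staining (0.1%, after TCA fixation) of chemically dosed human bronchial epithelial primary cells at 24 h; DMSO serves as the negative control for bidirectional curve fitting.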

[7] = read-out: Vascular cell adhesion molecule 1 (VCAM1), VCAM1 (gene 7412); experiment: BSK_4H_VCAM1: BioMAP Diversity Plus: 4H Assay for Vascular cell adhesion molecule 1 (VCAM1) Biomarker Activity (AID 2283033); settings: primary human endothelial cells (HUVEC); actives raise or lower the signal
Method in brief: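 VCAM-1 ELISA read 24 h after chemical dosing of HUVEC in the BioMAP 4H system, with gain or loss of signal fitted relative to DMSO. Parallel SRB staining (560 nm) checked overt cytotoxicity.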

[8] = read-out: Interferon-gamma inducible Protein 10 (IP10), CXCL10 (gene 3627); experiment: BSK_BE3C_IP10: BioMAP Diversity Plus: BE3C Assay for Interferon-gamma inducible Protein 10 (IP10) Biomarker Activity (AID 2283034); settings: primary human bronchial epithelial cells; actives raise or lower the signal
Method in brief: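 IP-10 quantified by ELISA in human primary bronchial epithelial cell cultures at 24 hours post-dosing. Gain or loss of signal fitted relative to DMSO; parallel SRB staining assessed overt cytotoxicity.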

[9] = read-out: Urokinase-type plasminogen activator receptor (uPAR), PLAUR (gene 5329); experiment: BSK_BE3C_uPAR: BioMAP Diversity Plus: BE3C Assay for Urokinase-type plasminogen activator receptor (uPAR) Biomarker Activity (AID 2283039); settings: primary human bronchial epithelial cells; actives raise or lower the signal
Method in brief: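 uPAR levels were measured by ELISA after 24 h compound treatment of primary human bronchial epithelial cells, fitted in both directions relative to DMSO. Parallel SRB staining served as the cytotoxicity read-out.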

[10] = read-out: Interleukin-6 (IL6), IL6 (gene 3569); experiment: BSK_CASM3C_IL6: BioMAP Diversity Plus: CASM3C Assay for Interleukin-6 (IL6) Biomarker Activity for (AID 2283040); settings: primary human coronary artery smooth muscle cells; actives raise or lower the signal
[11] = read-out: Monocyte Chemoattractant Protein-1 (MCP1), CCL2 (gene 6347); experiment: BSK_CASM3C_MCP1: BioMAP Diversity Plus: CASM3C Assay for Monocyte Chemoattractant Protein-1 (MCP1) Biomarker Activity (AID 2283046); settings: primary human coronary artery smooth muscle cells; actives raise or lower the signal;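 also: MCP-1 level quantified by ELISA 24 h after dosing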
[12] = BSK_CASM3C_Proliferation: Cell Proliferation Assessment in the BioMAP Diversity Plus: CASM3C Assay (AID 2283047); settings: primary human coronary artery smooth muscle cells;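 also: sub-confluent cells exposed 48 h before staining; fitted both ways against DMSO so gain or loss of cell number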
[13] = read-out: Monokine induced gamma interferon (MIG), CXCL9 (gene 4283); experiment: BSK_CASM3C_MIG: BioMAP Diversity Plus: CASM3C Assay for Monokine induced gamma interferon (MIG) Biomarker Activity (AID 2283048); settings: primary human coronary artery smooth muscle cells; actives raise or lower the signal;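 also: MIG protein level measured by ELISA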
[14] = read-out: Tissue Factor, F3 (gene 2152); experiment: BSK_CASM3C_TissueFactor: BioMAP Diversity Plus: CASM3C Assay for Tissue Factor Biomarker Activity (AID 2283052); settings: primary human coronary artery smooth muscle cells; actives raise or lower the signal;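 also: cell surface tissue factor protein level read by ELISA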
[15] = read-out: Interferon-gamma inducible Protein 10 (IP10), CXCL10 (gene 3627); experiment: BSK_hDFCGF_IP10: BioMAP Diversity Plus: hDFCGF Assay for Interferon-gamma inducible Protein 10 (IP10) Biomarker Activity (AID 2283053); settings: primary human foreskin fibroblasts; actives raise or lower the signal
Method in brief: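 ELISA quantification of IP-10 after a 24 h chemical exposure of human dermal foreskin fibroblast primary cultures. Both increases and decreases versus DMSO fitted.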

[16] = read-out: Epidermal growth factor receptor (EGFR), EGFR (gene 1956); experiment: BSK_hDFCGF_EGFR: BioMAP Diversity Plus: hDFCGF Assay for Epidermal growth factor receptor (EGFR) Biomarker Activity (AID 2283057); settings: primary human foreskin fibroblasts; actives raise or lower the signal
Method in brief: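 EGFR levels by ELISA in human dermal fibroblast cultures, 24 h post-treatment, fitted bidirectionally versus DMSO. Parallel wells stained with sulforhodamine B to detect overt cytotoxicity.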

[17] = read-out: Monokine induced gamma interferon (MIG), CXCL9 (gene 4283); experiment: BSK_SAg_MIG: BioMAP Diversity Plus: SAg Assay for Monokine induced gamma interferon (MIG) Biomarker Activity (AID 2283092); settings: primary human HUVEC with PBMC; actives raise or lower the signal
Method in brief: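 Measures CXCL9 protein by ELISA in a human vascular primary-cell co-culture (umbilical vein endothelium with PBMC) 24 h after chemical addition. Activity is scored up or down from the DMSO control.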

[18] = BSK_SAg_PBMCCytotoxicity: PBMC Cytotoxicity Assessment in the BioMAP Diversity Plus: SAg Assay (AID 2283093); settings: primary human HUVEC with PBMC;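 also: PBMC viability measured as Alamar Blue reduction fluorescence at 546/580 nm; fitted both ways against DMSO so a hit may be loss or gain of signal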;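 as to AC50: PBMC superantigen activated with SEB plus TSST-1 one hour after compound addition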
Method in brief: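 Alamar Blue reduction (6 h, 546/580 nm) reports PBMC cytotoxicity after 90 h superantigen activation (SEB, TSST-1; 20 ng/mL final each) with 1 h compound pre-treatment. Gain or loss of signal fitted versus DMSO.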

[19] = BSK_SAg_Proliferation: Cell Proliferation Assessment in the BioMAP Diversity Plus: SAg Assay (AID 2283095); settings: primary human HUVEC with PBMC;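 also: relative cell number as total protein by SRB absorbance in sub-confluent culture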
Method in brief: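 Relative cell number in the endothelial cell/PBMC co-culture was quantified at 96 h by SRB staining (0.1% SRB, 10% TCA fixation, read at 560 nm). Curves were fitted in both directions relative to DMSO baseline.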

[20] = biological target: Estrogen receptor (Homo sapiens) (UniProt P03372); experiment: ATG_ERa_TRANS: Attagene TRANS-FACTORIAL HepG2 Assay for human Estrogen Receptor alpha (ERa) (AID 2282970; active = hit-call score of the fitted dose curve at least 0.9, where 1 is the maximum); settings: HepG2 Attagene TRANS ERa GAL4 reporter, mRNA
Method in brief: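 Signal derives from fluorescence of labelled reporter PCR fragments separated by capillary electrophoresis. HepG2 cells transiently carrying multiple GAL4-UAS reporter units were treated 24 hours, and induction above DMSO baseline was fitted as activity.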

Measured: AC50

Bile acid receptor (Homo sapiens), sequence (Q96RI1 whole entry, looked up, the tested form may be a part): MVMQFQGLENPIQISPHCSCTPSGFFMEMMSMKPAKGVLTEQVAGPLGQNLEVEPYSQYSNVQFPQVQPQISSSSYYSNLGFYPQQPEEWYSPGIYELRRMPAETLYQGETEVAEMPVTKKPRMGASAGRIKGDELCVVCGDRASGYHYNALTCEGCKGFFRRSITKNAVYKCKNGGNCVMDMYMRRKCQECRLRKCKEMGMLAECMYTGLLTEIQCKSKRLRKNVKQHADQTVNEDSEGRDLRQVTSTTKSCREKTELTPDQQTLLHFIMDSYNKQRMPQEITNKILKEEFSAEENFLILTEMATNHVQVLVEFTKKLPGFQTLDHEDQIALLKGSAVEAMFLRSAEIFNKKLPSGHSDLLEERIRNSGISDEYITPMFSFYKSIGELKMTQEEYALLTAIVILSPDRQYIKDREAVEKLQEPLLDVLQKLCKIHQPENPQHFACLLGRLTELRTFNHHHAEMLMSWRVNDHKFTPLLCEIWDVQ
E-selectin (Homo sapiens), sequence (P16581 whole entry, looked up): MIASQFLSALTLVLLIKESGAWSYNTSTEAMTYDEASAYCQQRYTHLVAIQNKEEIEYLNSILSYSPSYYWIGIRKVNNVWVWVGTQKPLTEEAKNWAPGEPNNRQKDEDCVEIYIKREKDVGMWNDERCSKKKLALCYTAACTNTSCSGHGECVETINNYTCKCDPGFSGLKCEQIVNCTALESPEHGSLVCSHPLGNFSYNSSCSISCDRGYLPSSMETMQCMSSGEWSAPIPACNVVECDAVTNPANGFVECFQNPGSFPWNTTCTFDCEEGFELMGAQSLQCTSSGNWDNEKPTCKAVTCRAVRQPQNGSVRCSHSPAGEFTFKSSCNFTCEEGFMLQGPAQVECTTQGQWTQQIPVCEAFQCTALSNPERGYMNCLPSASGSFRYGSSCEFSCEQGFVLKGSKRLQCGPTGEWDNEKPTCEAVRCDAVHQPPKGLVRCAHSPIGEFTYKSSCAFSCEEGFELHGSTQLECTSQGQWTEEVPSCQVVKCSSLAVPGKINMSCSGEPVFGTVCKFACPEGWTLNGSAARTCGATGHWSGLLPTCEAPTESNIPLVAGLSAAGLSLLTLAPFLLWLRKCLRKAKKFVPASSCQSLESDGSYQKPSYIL
Estrogen receptor (Homo sapiens), sequence (P03372 whole entry, looked up, the tested form may be a part): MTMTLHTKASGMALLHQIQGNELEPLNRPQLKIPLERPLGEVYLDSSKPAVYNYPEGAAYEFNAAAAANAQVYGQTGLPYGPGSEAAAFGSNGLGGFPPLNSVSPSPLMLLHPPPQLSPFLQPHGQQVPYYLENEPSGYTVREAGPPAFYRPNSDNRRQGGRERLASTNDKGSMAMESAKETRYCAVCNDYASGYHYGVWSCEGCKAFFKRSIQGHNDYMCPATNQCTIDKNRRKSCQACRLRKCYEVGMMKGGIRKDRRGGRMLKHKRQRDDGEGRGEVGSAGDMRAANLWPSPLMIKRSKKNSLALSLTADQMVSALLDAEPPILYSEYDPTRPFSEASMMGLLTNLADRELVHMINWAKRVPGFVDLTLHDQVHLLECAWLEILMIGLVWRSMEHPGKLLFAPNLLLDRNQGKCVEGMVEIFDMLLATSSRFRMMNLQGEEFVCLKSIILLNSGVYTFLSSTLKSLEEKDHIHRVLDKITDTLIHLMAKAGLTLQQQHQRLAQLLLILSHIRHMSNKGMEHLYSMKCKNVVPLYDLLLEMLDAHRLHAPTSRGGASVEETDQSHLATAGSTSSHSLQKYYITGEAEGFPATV

COc1ccc(CO)cc1
inactive: [1] | [2] | [3] | [4] | [5] | [6] | [7] | [8] | [9] | [10] | [11] | [12] | [13] | [14] | [15] | [16] | [17] | [18] | [19]

CC1(C)[C@H](C(=O)O[C@H](C#N)c2cccc(Oc3ccccc3)c2)[C@@H]1C=C(Br)Br
active: [19] 3.97 µM
inactive: [2] | [3] | [4] | [5] | [6] | [7] | [8] | [9] | [10] | [11] | [12] | [13] | [14] | [15] | [16] | [17] | [18] | [19]

O=c1c2ccccc2c(=O)c2c1cc(Cl)c1[nH]c3c([nH]c12)c(Cl)cc1c(=O)c2ccccc2c(=O)c13
inactive: [20] | [1] | [2] | [3] | [4] | [6] | [7] | [8] | [9] | [10] | [11] | [12] | [13] | [14] | [16] | [17] | [18] | [19]
active: [5] 20 µM | [15] 29 µM

Oc1ccc(C2(c3ccc(O)cc3)c3ccccc3-c3ccccc32)cc1
inactive: [20] | [1] | [5] | [16]
active: [2] 6.04 µM and 6.12 µM | [3] 18.1 µM and 23.5 µM | [4] 9.06 µM and 7.06 µM | [6] 5.04 µM and 5.03 µM | [7] 6.91 µM and 7.37 µM | [8] 5.4 µM and 3.97 µM | [9] 5.37 µM and 5.3 µM | [10] 9.02 µM and 4.73 µM | [11] 20 µM | [12] 32.4 µM and 32.9 µM | [13] 914 nM and 799 nM | [14] 178 nM and 3.97 µM | [15] 2.87 µM and 2.53 µM | [17] 12.4 µM and 11.5 µM | [18] 12.1 µM and 12.3 µM | [19] 9.89 µM and 9.81 µM

Oc1cc(Cl)ccc1Cl
inactive: [2] | [3] | [4] | [5] | [6] | [7] | [8] | [9] | [10] | [11] | [12] | [13] | [14] | [15] | [16] | [17] | [18] | [19]

CCc1cc(C)cc(CC)c1-c1c(OC(=O)C(C)(C)C)n2n(c1=O)CCOCC2
active: [3] 5.7 µM | [4] 24.7 µM | [7] 9.41 µM | [12] 20 µM | [14] 8.26 µM
inactive: [2] | [5] | [6] | [8] | [9] | [10] | [11] | [13] | [15] | [16] | [17] | [18] | [19]
